Our source for the NP40-soluble protein abundance values is the supplement of paper PMC6411743.

Compound in this assay: Nc1ncnc2c1ncn2[C@@H]1O[C@H](COP(=O)(O)OP(=O)(O)OP(=O)(O)O)[C@@H](O)[C@H]1O [adenosine triphosphate]
The assay is described as follows: NP40-soluble protein abundance relative to vehicle (solubility fold change) (ratio); higher = more soluble protein in presence of ATP. The method in brief:
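Values are fold changes against the detergent-processed vehicle, based on vsn-normalised intensities. Jurkat crude lysate was treated at eight concentrations from 0.1 to 10 mM (10 min at room temperature, then 3 min at 37 °C), solubilised with 0.8% NP40 and benzonase, ultracentrifuged and analysed by TMT-labelled LC-MS/MS over three independent experiments.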

± gives the standard deviation of the averaged measurements. Targets with the largest changes are over-represented here; the source holds about 6,500 in all.

UniProt P10606, sequence (P10606 whole entry): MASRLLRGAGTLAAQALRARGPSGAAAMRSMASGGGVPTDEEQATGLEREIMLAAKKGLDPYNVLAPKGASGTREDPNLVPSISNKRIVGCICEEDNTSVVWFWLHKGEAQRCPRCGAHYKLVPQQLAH
UniProt P51114, sequence (P51114 whole entry): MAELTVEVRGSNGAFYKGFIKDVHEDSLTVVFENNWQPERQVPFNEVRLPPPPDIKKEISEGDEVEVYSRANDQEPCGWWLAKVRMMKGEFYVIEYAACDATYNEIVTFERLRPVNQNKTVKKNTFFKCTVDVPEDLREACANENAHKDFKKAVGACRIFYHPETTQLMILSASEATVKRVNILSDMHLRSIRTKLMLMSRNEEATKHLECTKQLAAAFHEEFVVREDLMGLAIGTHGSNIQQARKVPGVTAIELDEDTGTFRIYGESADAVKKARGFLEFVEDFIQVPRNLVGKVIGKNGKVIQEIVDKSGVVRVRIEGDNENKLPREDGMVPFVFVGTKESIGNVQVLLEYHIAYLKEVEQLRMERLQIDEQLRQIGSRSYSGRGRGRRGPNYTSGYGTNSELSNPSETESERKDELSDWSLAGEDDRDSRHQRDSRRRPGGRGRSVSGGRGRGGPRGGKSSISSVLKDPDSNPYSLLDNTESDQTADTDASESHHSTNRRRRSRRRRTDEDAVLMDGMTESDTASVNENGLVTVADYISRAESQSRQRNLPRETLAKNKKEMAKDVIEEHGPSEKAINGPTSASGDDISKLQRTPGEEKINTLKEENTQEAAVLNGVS
UniProt P49756, sequence (P49756 whole entry): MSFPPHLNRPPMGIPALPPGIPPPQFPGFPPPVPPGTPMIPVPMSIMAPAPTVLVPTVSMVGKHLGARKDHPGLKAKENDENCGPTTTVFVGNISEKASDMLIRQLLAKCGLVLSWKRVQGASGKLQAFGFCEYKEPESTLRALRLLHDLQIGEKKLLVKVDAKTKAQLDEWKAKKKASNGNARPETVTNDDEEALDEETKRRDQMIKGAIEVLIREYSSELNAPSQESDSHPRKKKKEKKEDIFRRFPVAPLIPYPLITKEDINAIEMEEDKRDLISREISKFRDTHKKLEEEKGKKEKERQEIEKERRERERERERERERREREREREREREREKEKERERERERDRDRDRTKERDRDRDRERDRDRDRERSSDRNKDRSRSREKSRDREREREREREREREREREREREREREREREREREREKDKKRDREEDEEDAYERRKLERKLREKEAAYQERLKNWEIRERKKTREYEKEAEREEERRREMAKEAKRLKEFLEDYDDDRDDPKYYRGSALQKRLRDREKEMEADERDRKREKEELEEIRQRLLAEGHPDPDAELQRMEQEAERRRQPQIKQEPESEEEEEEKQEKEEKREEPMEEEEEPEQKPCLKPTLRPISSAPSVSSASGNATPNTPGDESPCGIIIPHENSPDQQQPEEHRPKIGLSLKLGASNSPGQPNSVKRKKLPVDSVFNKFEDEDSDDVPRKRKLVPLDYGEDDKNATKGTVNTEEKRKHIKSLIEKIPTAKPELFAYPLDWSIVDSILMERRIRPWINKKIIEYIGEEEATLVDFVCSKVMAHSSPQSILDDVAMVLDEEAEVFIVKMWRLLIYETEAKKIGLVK
UniProt Q01415, sequence (Q01415 whole entry): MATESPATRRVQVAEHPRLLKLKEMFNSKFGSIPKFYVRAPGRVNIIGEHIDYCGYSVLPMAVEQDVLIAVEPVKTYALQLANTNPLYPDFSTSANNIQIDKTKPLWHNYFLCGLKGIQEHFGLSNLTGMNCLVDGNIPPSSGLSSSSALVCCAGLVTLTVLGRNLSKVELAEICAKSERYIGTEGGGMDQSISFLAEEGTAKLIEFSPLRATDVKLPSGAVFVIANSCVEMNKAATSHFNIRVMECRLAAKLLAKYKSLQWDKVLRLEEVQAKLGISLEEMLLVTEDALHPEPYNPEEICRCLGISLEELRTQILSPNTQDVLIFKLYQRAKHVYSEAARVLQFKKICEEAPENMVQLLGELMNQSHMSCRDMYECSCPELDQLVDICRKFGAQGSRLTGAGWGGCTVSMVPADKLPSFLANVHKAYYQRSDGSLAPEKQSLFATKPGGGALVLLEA
UniProt P13010, sequence (P13010 whole entry): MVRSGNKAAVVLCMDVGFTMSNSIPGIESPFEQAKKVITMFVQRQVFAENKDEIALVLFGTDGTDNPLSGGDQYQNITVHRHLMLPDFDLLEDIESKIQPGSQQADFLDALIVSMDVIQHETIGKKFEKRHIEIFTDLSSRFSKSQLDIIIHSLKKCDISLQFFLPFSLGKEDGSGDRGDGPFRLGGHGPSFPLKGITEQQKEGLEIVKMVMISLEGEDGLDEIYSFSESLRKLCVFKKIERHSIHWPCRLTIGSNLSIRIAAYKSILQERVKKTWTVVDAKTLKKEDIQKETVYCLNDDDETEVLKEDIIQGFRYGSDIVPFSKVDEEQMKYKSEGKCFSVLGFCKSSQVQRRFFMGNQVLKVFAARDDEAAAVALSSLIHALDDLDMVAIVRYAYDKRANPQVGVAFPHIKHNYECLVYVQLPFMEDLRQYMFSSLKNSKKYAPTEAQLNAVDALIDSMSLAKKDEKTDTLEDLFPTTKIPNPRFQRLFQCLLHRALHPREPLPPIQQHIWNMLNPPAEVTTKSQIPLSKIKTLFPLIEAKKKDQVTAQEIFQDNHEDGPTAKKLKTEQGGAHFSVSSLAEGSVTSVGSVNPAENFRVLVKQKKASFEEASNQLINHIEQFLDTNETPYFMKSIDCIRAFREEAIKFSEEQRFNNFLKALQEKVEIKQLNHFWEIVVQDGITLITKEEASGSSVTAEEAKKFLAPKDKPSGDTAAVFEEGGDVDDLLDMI
UniProt P55769, sequence (P55769 whole entry): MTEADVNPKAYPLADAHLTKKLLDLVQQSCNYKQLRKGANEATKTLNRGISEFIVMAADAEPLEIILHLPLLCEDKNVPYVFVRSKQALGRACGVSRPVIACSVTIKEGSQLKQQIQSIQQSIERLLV
UniProt P20248, sequence (P20248 whole entry): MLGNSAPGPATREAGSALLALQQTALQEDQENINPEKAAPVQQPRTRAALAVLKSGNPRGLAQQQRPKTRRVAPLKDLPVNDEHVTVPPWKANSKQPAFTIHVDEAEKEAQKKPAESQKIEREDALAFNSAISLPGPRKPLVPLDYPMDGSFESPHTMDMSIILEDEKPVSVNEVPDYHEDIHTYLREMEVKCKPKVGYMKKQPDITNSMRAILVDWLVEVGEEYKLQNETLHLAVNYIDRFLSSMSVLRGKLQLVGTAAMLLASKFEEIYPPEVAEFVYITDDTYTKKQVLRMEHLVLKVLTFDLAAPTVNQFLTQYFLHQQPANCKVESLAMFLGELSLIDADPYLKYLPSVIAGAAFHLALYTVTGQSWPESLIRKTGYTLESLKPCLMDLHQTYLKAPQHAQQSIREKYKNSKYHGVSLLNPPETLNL
UniProt O75446, sequence (O75446 whole entry): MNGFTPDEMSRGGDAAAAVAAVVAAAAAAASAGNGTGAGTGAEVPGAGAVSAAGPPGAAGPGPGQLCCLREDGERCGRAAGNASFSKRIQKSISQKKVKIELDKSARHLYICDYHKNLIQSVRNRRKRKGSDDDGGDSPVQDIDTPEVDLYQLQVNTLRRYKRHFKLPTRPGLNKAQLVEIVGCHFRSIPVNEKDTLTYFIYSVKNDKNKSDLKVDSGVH
UniProt P42696, sequence (P42696 whole entry): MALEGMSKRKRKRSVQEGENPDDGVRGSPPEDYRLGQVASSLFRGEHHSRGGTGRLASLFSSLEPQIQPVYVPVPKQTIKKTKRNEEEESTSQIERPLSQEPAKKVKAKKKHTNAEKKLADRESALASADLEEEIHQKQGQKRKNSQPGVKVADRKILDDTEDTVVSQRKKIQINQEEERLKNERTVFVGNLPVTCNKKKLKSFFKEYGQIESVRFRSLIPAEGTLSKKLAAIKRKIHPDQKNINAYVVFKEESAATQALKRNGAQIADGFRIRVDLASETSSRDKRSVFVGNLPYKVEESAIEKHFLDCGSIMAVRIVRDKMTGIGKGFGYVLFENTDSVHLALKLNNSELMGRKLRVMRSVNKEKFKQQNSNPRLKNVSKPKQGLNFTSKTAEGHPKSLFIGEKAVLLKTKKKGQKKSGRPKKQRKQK
UniProt O95573, sequence (O95573 whole entry): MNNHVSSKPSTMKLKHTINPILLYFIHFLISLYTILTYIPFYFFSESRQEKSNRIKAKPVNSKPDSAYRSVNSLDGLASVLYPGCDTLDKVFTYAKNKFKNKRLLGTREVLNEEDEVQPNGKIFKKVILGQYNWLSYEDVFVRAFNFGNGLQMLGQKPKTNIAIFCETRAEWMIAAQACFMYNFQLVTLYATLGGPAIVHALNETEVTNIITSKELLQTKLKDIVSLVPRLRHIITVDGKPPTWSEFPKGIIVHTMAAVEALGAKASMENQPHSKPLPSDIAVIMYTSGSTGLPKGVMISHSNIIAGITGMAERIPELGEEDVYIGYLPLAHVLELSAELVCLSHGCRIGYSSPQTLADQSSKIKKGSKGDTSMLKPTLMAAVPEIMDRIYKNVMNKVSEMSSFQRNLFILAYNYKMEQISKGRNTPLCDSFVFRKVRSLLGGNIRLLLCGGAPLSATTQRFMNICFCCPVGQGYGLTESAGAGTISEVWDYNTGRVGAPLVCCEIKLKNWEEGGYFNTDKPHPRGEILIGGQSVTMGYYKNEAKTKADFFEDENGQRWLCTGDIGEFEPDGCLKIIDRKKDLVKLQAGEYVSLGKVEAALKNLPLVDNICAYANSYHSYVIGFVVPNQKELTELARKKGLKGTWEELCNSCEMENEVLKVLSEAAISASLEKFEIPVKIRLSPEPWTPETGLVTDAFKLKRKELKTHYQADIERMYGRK
UniProt P27707, sequence (P27707 whole entry, looked up): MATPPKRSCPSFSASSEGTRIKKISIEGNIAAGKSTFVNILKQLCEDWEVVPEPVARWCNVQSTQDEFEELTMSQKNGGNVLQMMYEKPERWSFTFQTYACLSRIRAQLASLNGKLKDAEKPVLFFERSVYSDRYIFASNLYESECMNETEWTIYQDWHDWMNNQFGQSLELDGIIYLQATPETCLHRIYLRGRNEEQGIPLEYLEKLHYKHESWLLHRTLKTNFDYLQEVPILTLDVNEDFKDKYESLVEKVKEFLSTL

As for RBM34 (UniProt P42696), the NP40-soluble protein abundance reads like this: (concentration: 1mM) 1.16 ± 0.026; (concentration: 2mM) 1.21 ± 0.059; (concentration: 4mM) 1.4 ± 0.097; (concentration: 6mM) 1.57 ± 0.1; (concentration: 8mM) 1.7 ± 0.18; (concentration: 10mM) 1.85 ± 0.21.

Turning to SAP30 (UniProt O75446), the NP40-soluble protein abundance is 0.93 ± 0.092 (concentration: 1mM); 0.952 ± 0.092 (concentration: 2mM); 0.907 ± 0.073 (concentration: 4mM); 0.971 ± 0.15 (concentration: 6mM); 0.96 ± 0.044 (concentration: 8mM); 0.915 ± 0.13 (concentration: 10mM).

Regarding GALK2 (UniProt Q01415), the NP40-soluble protein abundance came out at 0.938 ± 0.068 (concentration: 1mM); 0.975 ± 0.073 (concentration: 2mM); 0.985 ± 0.012 (concentration: 4mM); 0.86 ± 0.12 (concentration: 6mM); 0.956 ± 0.066 (concentration: 8mM); 0.968 ± 0.037 (concentration: 10mM).

For CCNA2 (UniProt P20248), the NP40-soluble protein abundance (concentration: 1mM) was found to be 0.998 ± 0.059; the NP40-soluble protein abundance (concentration: 2mM) came out at 0.977 ± 0.027; the NP40-soluble protein abundance (concentration: 4mM) is 0.993 ± 0.017; the NP40-soluble protein abundance (concentration: 6mM) was 1.03 ± 0.046; the NP40-soluble protein abundance (concentration: 8mM) was found to be 0.9881 ± 0.0022; the NP40-soluble protein abundance (concentration: 10mM) came out at 0.995 ± 0.05.

As for XRCC5 (UniProt P13010), the NP40-soluble protein abundance (concentration: 1mM) was 1.04 ± 0.055; the NP40-soluble protein abundance (concentration: 2mM) amounted to 1.01 ± 0.051; the NP40-soluble protein abundance (concentration: 4mM) was 0.996 ± 0.039; the NP40-soluble protein abundance (concentration: 6mM) was 0.961 ± 0.076; the NP40-soluble protein abundance (concentration: 8mM) worked out at 1 ± 0.024; the NP40-soluble protein abundance (concentration: 10mM) was 0.993 ± 0.057.

On to GAA (UniProt P10253), for which the NP40-soluble protein abundance worked out at 0.981 ± 0.012 (concentration: 1mM); 1.01 ± 0.021 (concentration: 2mM); 1 ± 0.028 (concentration: 4mM); 0.972 ± 0.015 (concentration: 6mM); 0.962 ± 0.055 (concentration: 8mM); 0.997 ± 0.033 (concentration: 10mM).

DCK (UniProt P27707): the NP40-soluble protein abundance (concentration: 1mM) is 0.955 ± 0.067; the NP40-soluble protein abundance (concentration: 2mM) stood at 0.98 ± 0.052; the NP40-soluble protein abundance (concentration: 4mM) was 0.914 ± 0.046; the NP40-soluble protein abundance (concentration: 6mM) was 0.935 ± 0.093; the NP40-soluble protein abundance (concentration: 8mM) is 0.933 ± 0.03; the NP40-soluble protein abundance (concentration: 10mM) was 0.948 ± 0.044.

In the case of UniProt P55769, the NP40-soluble protein abundance was found to be 1.03 ± 0.15 (concentration: 1mM); 1.06 ± 0.11 (concentration: 2mM); 1.13 ± 0.13 (concentration: 4mM); 1.23 ± 0.11 (concentration: 6mM); 1.28 ± 0.049 (concentration: 8mM); 1.33 ± 0.24 (concentration: 10mM).

Regarding UniProt P49354|H0YCW1, the NP40-soluble protein abundance was 1.05 ± 0.088 (concentration: 1mM); 1.01 ± 0.059 (concentration: 2mM); 1.03 ± 0.053 (concentration: 4mM); 0.955 ± 0.12 (concentration: 6mM); 1.04 ± 0.076 (concentration: 8mM); 0.996 ± 0.062 (concentration: 10mM).

Regarding COX5B (UniProt P10606), the NP40-soluble protein abundance reads like this: (concentration: 1mM) 0.9588 ± 0.0074; (concentration: 2mM) 0.963 ± 0.013; (concentration: 4mM) 0.966 ± 0.032; (concentration: 6mM) 1.01 ± 0.028; (concentration: 8mM) 0.936 ± 0.055; (concentration: 10mM) 0.929 ± 0.012.

In the case of HMGN2 (UniProt P05204), the NP40-soluble protein abundance turned out to be 1.06 ± 0.36 (concentration: 1mM); 1.27 ± 0.42 (concentration: 2mM); 1.29 ± 0.44 (concentration: 4mM); 1.67 ± 0.9 (concentration: 6mM); 1.55 ± 0.41 (concentration: 8mM); 2.08 ± 1.5 (concentration: 10mM).

Take UniProt P08243|P08243-2|P08243-3: the NP40-soluble protein abundance reads like this: (concentration: 1mM) 1.1 ± 0.13; (concentration: 2mM) 1.1 ± 0.12; (concentration: 4mM) 1.1 ± 0.11; (concentration: 6mM) 1.03 ± 0.14; (concentration: 8mM) 1.15 ± 0.12; (concentration: 10mM) 1.09 ± 0.097.

Take UniProt P51114|P51114-2: the NP40-soluble protein abundance runs as follows: (concentration: 1mM) 1.644 ± 0.0088; (concentration: 2mM) 1.79 ± 0.041; (concentration: 4mM) 2.03 ± 0.048; (concentration: 6mM) 2.17 ± 0.11; (concentration: 8mM) 2.32 ± 0.039; (concentration: 10mM) 2.4 ± 0.045.

For the target RBM25 (UniProt P49756), the NP40-soluble protein abundance reads like this: (concentration: 1mM) 1.21 ± 0.074; (concentration: 2mM) 1.33 ± 0.12; (concentration: 4mM) 1.68 ± 0.22; (concentration: 6mM) 2.25 ± 0.24; (concentration: 8mM) 2.63 ± 0.34; (concentration: 10mM) 3.08 ± 0.38.

On to UniProt Q00653|Q00653-4, for which the NP40-soluble protein abundance by setting is: (concentration: 1mM) 1.006 ± 0.0072; (concentration: 2mM) 0.99 ± 0.026; (concentration: 4mM) 0.971 ± 0.025; (concentration: 6mM) 0.995 ± 0.022; (concentration: 8mM) 0.965 ± 0.021; (concentration: 10mM) 0.973 ± 0.012.

For UniProt P61201|P61201-2, the NP40-soluble protein abundance is, setting by setting: (concentration: 1mM) 0.9548 ± 0.0092; (concentration: 2mM) 0.945 ± 0.031; (concentration: 4mM) 0.9178 ± 0.005; (concentration: 6mM) 0.968 ± 0.03; (concentration: 8mM) 0.912 ± 0.043; (concentration: 10mM) 0.916 ± 0.026.

Take ACSL3 (UniProt O95573): the NP40-soluble protein abundance runs as follows: (concentration: 1mM) 1.02 ± 0.05; (concentration: 2mM) 1.05 ± 0.028; (concentration: 4mM) 1.03 ± 0.036; (concentration: 6mM) 1 ± 0.11; (concentration: 8mM) 1.03 ± 0.041; (concentration: 10mM) 1.01 ± 0.031.
